# Only a selection was taken, and hits are over-represented in it overall.
# TTR transcr act: activators of transthyretin transcription. SH-SY5Y TTR promoter Gaussia luciferase, luminescence; 100% = recombinant luciferase protein wells. activation, % at 16.7 µM. 1.3% of 92,000 active;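 active = activation above the mean of all tested compounds plus 3 SD, cut at about 9.5% in these data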;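 note: cells exposed to compounds for one day before reading; 0% = median of all test compound wells on the plate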
# HuH7 TTR inh: HuH7 TTR transcription inhibition, counter-screen | shares compounds with TTR transcr act | HuH7 TTR promoter-Gaussia luciferase reporter, luminescence | inhibition, % at 16.7 µM | 4% of 1,100 active;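 active = average inhibition above the solvent-only control wells' mean plus 3 SD, cut at about 15% in these data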;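 note: 0% = cells with DMSO only and 100% = cells with inhibitor control FD; inhibitors lower well luminescence so higher value means more inhibition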
# TTR act confirm: human TTR transcription activation, confirmation; shares compounds with TTR transcr act; SHSY5Y TTR promoter Gaussia luciferase, luminescence; 100% = purified Lucia enzyme wells, no cells; activation, % at 16.7 µM; 1,100 tested, under 10 active;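 active = mean activation above a set limit taken from the earlier primary screen, cut at about 11% in these data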;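 note: 0% = DMSO-treated cells and 100% = recombinant Lucia luciferase without cells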
# * marks the source's active call; other numbers are inactive results.
SMILES,TTR transcr act,others
CC(C)(C)C(=O)Nc1cc2nn(-c3ccccc3)nc2cc1Cl,-1,
Cc1cccc(N2CCN(S(=O)(=O)c3ccc4c(c3)OCCO4)CC2)c1C,0,
CCOC(=O)N1CCN(C2CCCN(C(=O)c3ccccc3SC)C2)CC1 (stereo not given),1,
Cc1ccc(N(CC(=O)Nc2c(C)n(C)n(-c3ccccc3)c2=O)S(C)(=O)=O)cc1C,3,
COc1cc(O)c(C(CC(=O)N2CCC(C)CC2)c2ccc3c(c2)OCO3)c(OC)c1 (stereo not given),-2,
CCOC(=O)Cc1csc(SCC(=O)Nc2cc(Cl)ccc2Oc2ccccc2)n1,9.7*,HuH7 TTR inh=1;TTR act confirm=-1
COc1ccc(C(=O)N[C@@H]2CC[C@@]34CCCN3C(=O)CCC[C@H]4[C@H]2C)cc1,0,
C[C@H]1[C@@H](OC(=O)Nc2ccccc2F)CC[C@@]23CCCN2C(=O)CCC[C@@H]13,2,
COc1ccc(C(=O)NCCCc2ccccc2)cc1,-1,
Oc1[nH]c2ccccc2c1N=NC(=S)NCCc1ccccc1,7,
Cc1ccc(S(=O)(=O)N(C)C)cc1NC(=O)C1CCCC1,11*,HuH7 TTR inh=-16;TTR act confirm=-1
O=C(CN(C(=O)OCC1c2ccccc2-c2ccccc21)[C@@H](Cc1ccccc1)C(=O)O)OCc1ccc(C(=O)NCc2ccccc2)cc1,12*,HuH7 TTR inh=-21;TTR act confirm=2
Cc1ccc(N(C(=O)c2snc(C(N)=O)c2N)C(C(=O)NC2CCCC2)c2ccco2)cc1 (stereo not given),-3,
COC(=O)c1cnn(-c2ccc(F)cc2F)c1/C=N/NC(=S)Nc1ccccc1,-1,
Cc1cc(C)n(CC2CC(=O)N(c3ccc(C)c(Cl)c3)C2=O)n1 (stereo not given),1,
O=C(NCCCc1ccccc1)OC1CC2CC1[C@H]1CCCCN1[C@H]2Cc1ccccc1 (stereo not given in full),-1,
COC(=O)[C@@]12CCCN1[C@H](c1ccc(-c3ccccc3)cc1)[C@H]1C(=O)N(C)C(=O)[C@H]12,4,
c1ccc(OC2CCN(c3ncnc4sccc34)CC2)cc1,-2,
C[C@@H]1CCCN1c1ccc2c(c1)O[C@H]1CCN(C1)S2(=O)=O,-3,
CCCCCCCCN1C(=O)[C@@H](CC(=O)NCC23CC4CC(CC(C4)C2)C3)C[C@@]2(C(=O)OC)C1=C[C@H](C(C)C)O[C@@H]2C1CC1,1,
C#CCNC(=O)C[C@H]1C[C@@]2(C(=O)OCC)CCCC3=C2N(CCC3)C1=O,1,
O=C(Cc1ccc(F)cc1)NC1CCSC1=O (stereo not given),2,
COc1ccccc1OCCN1C(=O)S/C(=C\c2ccco2)C1=O,10*,HuH7 TTR inh=-13;TTR act confirm=0
CC1Cc2cc(S(=O)(=O)N3CCC(C(=O)N(C)Cc4ccccc4)CC3)ccc2N1C(=O)C1CC1 (stereo not given),-1,
COc1ccc(CN2C(=O)CCCC2(C)c2nnnn2-c2c(C)cccc2C)cc1OC (stereo not given),1,
SMILES,TTR transcr act,others
Cn1cnnc1SCC(=O)Nc1ccc(Cl)cc1,13*,HuH7 TTR inh=-11;TTR act confirm=0
COc1ccc(CCN=C(N)NS(=O)(=O)c2cccs2)cc1OC,4,
Cc1cc(NC(=O)c2cccc(F)c2)no1,8,
Oc1ccc(Oc2ccccc2F)c2cccnc12,-3,
COc1ccc(S(=O)(=O)N(C)C[C@@H]2Oc3ccc(NS(C)(=O)=O)cc3C(=O)N([C@@H](C)CO)C[C@H]2C)cc1,-1,
C[C@H](CO)N1C[C@H](C)[C@@H](CN(C)C(=O)c2cc(-c3ccccc3)on2)OCc2cnnn2CCCC1=O,1,
CCS(=O)(=O)N1CCN=C1SCc1ccccc1,-2,
Cc1ccnc2c(N3C(=O)C4C5C=CC(C5)C4C3=O)cccc12 (stereo not given),9.8*,HuH7 TTR inh=-8;TTR act confirm=0
CC(=O)c1sc2nc(-c3ccc(C)cc3)c3c(c2c1N)CCCC3,3,
CCCCC(=O)Nc1ccc(Br)cn1,1,
COc1ccc(N(C(=O)c2ccco2)C(C(=O)NC2CCCCC2)c2ccccc2)cc1 (stereo not given),-1,
O=S(=O)(c1ccc(SCc2c(F)cccc2Cl)nc1)N1CCCC1,-1,
Cc1ccc(OCc2cc(C(=O)N3CCCC3)no2)cn1,-1,
CC(C)c1ccc(NC(=O)O[C@H]2CC[C@@]34CCCN3C(=O)CCC[C@H]4[C@H]2C)cc1,0,
Cc1ccc(NC(=O)c2ncn(CCCNCc3ccccc3)n2)cc1C,13*,HuH7 TTR inh=-10;TTR act confirm=0
COc1ccc(CNC(=O)O[C@H]2CC[C@@]34CCCN3C(=O)CCC[C@H]4C2)cc1,2,
O=C(NCc1nnc2c3ccccc3c(-c3ccccc3)nn12)c1ccccc1Cl,14*,HuH7 TTR inh=-6;TTR act confirm=0
CCOC(=O)N1CCN(C(=O)Cn2nc(C)c3sc4ccccc4c3c2=O)CC1,-2,

# Screening results as filed in PubChem BioAssay.
